Measurements reported in PubChem BioAssay AID1345085 (National Center for Advancing Translational Sciences (NCATS), 2018).
Results filed as inconclusive are left out. Active and inactive are the calls of the source. The call rests on the fitted dose curve; in most records, active means well fitted cell-killing curve with a large enough effect; inconclusive means small, poorly fitted or top-dose-only effect, or effect the other way; inactive means no such curve, though single readings can be large or run the other way. *1 amine or outer side, *2 acyl side, *3 side chain or, on linkers, in order; H or OH if unused. Where a SMILES comes first, the peptide text is derived from it. Bridges are numbered along the chain shown (N, C = ends). Roman numbers before positions name the chains, in order. [ ]: non-standard residue; d: D form. Actinocin(9to1) = Cc1c2oc3c(C)ccc(C(=O)[*:1])c3nc-2c(C(=O)[*:2])c(N)c1=O; NMeV = CN[C@H](C(=O)O)C(C)C; Sar = CNCC(=O)O

test system: JEG-3; assay: Confirmatory qHTS for gynecologic anti-cancer compounds from libraries of approved drugs and bioactive compounds; details: gynecologic cancer cell panel viability, ATPlite luminescence, 48 h; series mostly up to 57.6 µM; further: nearly all actives have a fitted effect of over 55% in size
From the text: National Center for Advancing Translational Sciences [NCATS] Assay Overview: Chemotherapeutic drug responses vary from cancer to cancer and from patient to patient. These variations could be caused by a number of factors including patient genomic background, tumor mutations, tumor heterogeneity, and aspects of drug treatment. Chemotherapeutic drug resistance is also a common issue and can lead to ineffective treatment and patient death. Here we have profiled the cell killing effects of thousands of compounds to characterize the responses in three gynecological cancers, identify cancer-selective compounds, and understand the diversity of responses to these compounds from pan-cancer suppressors to single cell line selective compounds. In this assay, we screened a 7,914 compound drug library that included approved drug and bioactive compounds in six ovarian, three cervical, and two placental cancer cell lines using the ATPlite assay for cell viability. ATPlite is a luminescence based assay reliant on the conversion of a luciferase substrate to light in the presence of ATP. As a cytotoxic compound will suppress growth and decrease the number of cells, the concentration of ATP will decrease, and less light signal will be detected in the well. Hits were selected from the primary screen for follow-up confirmation. For the confirmation screens, the ovarian cancer cell lines included CAOV-3, SK-OV-3, SW 626, ES-2, PA-1, and TOV-21G. The cervical cancer cell lines included HeLa, Ca Ski, and C-33 A. The placental cancer cell lines included JEG-3 and JAR. HEK 293T cells were used as the control cell line to determine the selectivity index. The ATPlite assay was used to determine the IC50 values.
Assay Protocol Summary: 1,000 cells in 4 uL of media were dispensed into white, solid bottom 1536-well plates using a Multidrop Combi (Thermo Scientific). The Assay plates were incubated for 16 hours at 37 C with 5% CO2 in assay plates, followed by the addition of 23 nL of DMSO or drug dissolved in DMSO. . Each compound was assayed in 11 concentrations (1:3 dilution) from 57.5 uM to 0.977 nM, using the automated Wako 1536 Pin Tool workstation and incubated at 37 C with 5% CO2 48 hours. 4 uL of ATPlite, the ATP monitoring reagent, was then added to the each well of the assay plates using the Multidrop Combi reagent dispenser followed by incubation for 15 minutes at room temperature. The resulting luminescence was measured using the ViewLux plate reader.
Potency means the concentration at half of the fitted maximal effect.

Row | Compound | Potency
1 | CC[C@H](CC#N)OC(=O)N[C@@H](C)c1cccc(NC(=O)Nc2ccc(-c3cnco3)c(OC)c2)c1 | 15.3 µM (active)
2 | CCn1cc(-c2ccnc3[nH]c(-c4cccc(CN(C)C)c4)cc23)c(-c2ccc(NC(=O)N(C)C)cc2)n1 | 13.3 µM (active)
3 | O=C(c1ccc(/C=C/c2n[nH]c3ccccc23)cc1)N1CCNCC1 | 24.3 µM (active)
4 | CCC1=CC2CN(C1)Cc1c([nH]c3ccccc13)[C@@](C(=O)OC)(c1cc3c(cc1OC)N(C)[C@H]1[C@@](O)(C(=O)OC)[C@H](OC(C)=O)[C@]4(CC)C=CCN5CC[C@]31[C@@H]54)C2 (stereo not given in full) | 0.0943 µM (active)
5 | Cn1cc(-c2[nH]c3cc(NC(=O)[C@H](N)C4CCCCC4)cc4c3c2C=NNC4=O)cn1 | 7.69 µM (active)
6 | CC[C@@]1(O)C(=O)OCc2c1cc1n(c2=O)Cc2cc3cc(O)ccc3nc2-1 | 0.217 µM (active)
7 | CCN1C[C@H](C)n2c(c(O)c3c(=O)n(Cc4ccc(F)c(Cl)c4)nc(C(=O)NC)c32)C1=O | inactive
8 | C1CCC(C(CC2CCCCN2)C2CCCCC2)CC1 (stereo not given) | 27.3 µM (active)
9 | COc1cc2c(cc1-c1c(C)noc1C)ncc1[nH]c(=O)n(C(C)c3ccccn3)c12 (stereo not given) | 3.06 µM (active)
10 | CCCCc1oc2ccccc2c1C(=O)c1cc(I)c(OCCN(CC)CC)c(I)c1 | 70.8 µM (active)
11 | COc1cccc2c1C(=O)c1c(O)c3c(c(O)c1C2=O)C[C@@](O)(C(=O)CO)C[C@@H]3O[C@H]1C[C@H](N)[C@H](O)[C@H](C)O1 | 1.09 µM (active)
12 | CN1CCN(CCOc2cc(OC3CCOCC3)c3c(Nc4c(Cl)ccc5c4OCO5)ncnc3c2)CC1 | inactive
13 | C[C@]12CCC(=O)C=C1[C@@H]1C[C@@H]1[C@H]1[C@@H]3[C@@H]4C[C@@H]4[C@@]4(CCC(=O)O4)[C@@]3(C)CC[C@@H]12 | inactive
14 | N=C(N)c1ccc(OCCCCCOc2ccc(C(=N)N)cc2)cc1 | 3.43 µM (active)
15 | COCCOc1nc(-c2ccc(Cl)c(Cl)c2)n(-c2ccc(NC(=O)CCl)cc2)n1 | 19.3 µM (active)
16 | Cn1cc(-c2ccc3ncc(Cc4ccc5ncccc5c4)n3n2)cn1 | inactive
17 | OC[C@H]1O[C@@H](n2cnc3c(=S)nc[nH]c32)[C@H](O)[C@@H]1O | 4.85 µM (active)
18 | CC(C)CC(=O)Nc1n[nH]c2c1CN(C(=O)C1CCN(C)CC1)C2(C)C | 1.09 µM (active)
19 | COc1cc2ncnc(Nc3ccc(F)c(Cl)c3)c2cc1OCCCN1CCOCC1 | inactive
20 | CCN(CC)CCCC(C)Nc1c2ccc(Cl)cc2nc2ccc(OC)cc12 (stereo not given) | 43.2 µM (active)

Row | Compound | Potency
21 | CS(=O)(=O)c1ccc(-c2cnc(N)c(C(=O)Nc3ccccc3)n2)cc1 | inactive
22 | Cc1c2oc3c(C)ccc(C(=O)N[C@@H]4C(=O)N[C@H](C(C)C)C(=O)N5CCC[C@H]5C(=O)N(C)CC(=O)N(C)[C@@H](C(C)C)C(=O)O[C@@H]4C)c3nc-2c(C(=O)N[C@@H]2C(=O)N[C@H](C(C)C)C(=O)N3CCC[C@H]3C(=O)N(C)CC(=O)N(C)[C@@H](C(C)C)C(=O)O[C@@H]2C)c(N)c1=O (I: T[dV]P[Sar][NMeV] / II: T[dV]P[Sar][NMeV]; ester I:1-I:C, II:1-II:C; linker I:N-II:N via Actinocin(9to1)) | 1.09 µM (active)
23 | COc1ccc(OC)c(-c2nnc3ccc(-c4ccc(OC)c(O[C@@H]5CCOC5)c4)nn23)c1 | 4.85 µM (active)
24 | NC(=O)c1ccc2nc(-c3ccc(Oc4ccc(Cl)cc4)cc3)[nH]c2c1 | 21.7 µM (active)
25 | O=C(NOC[C@H](O)CO)c1ccc(F)c(F)c1Nc1ccc(I)cc1F | inactive
26 | CC(C)Nc1cc(-c2c[nH]c(C(=O)N[C@H](CO)c3cccc(Cl)c3)c2)c(Cl)cn1 | 27.3 µM (active)
27 | C[C@@H](Oc1cc(-c2cnn(C3CCNCC3)c2)cnc1N)c1c(Cl)ccc(F)c1Cl | 21.7 µM (active)
28 | CC(C)(C)C(=O)OCOP(=O)(COCCn1cnc2c(N)ncnc21)OCOC(=O)C(C)(C)C | 2.43 µM (active)
29 | O=c1c2ccccc2nc2n1CCc1c-2[nH]c2ccccc12 | inactive
30 | C=CC(=O)Nc1cc2c(Nc3ccc(F)c(Cl)c3)ncnc2cc1OCCCN1CCOCC1 | 27.3 µM (active)
31 | Cc1cnc(Nc2ccc(F)cc2Cl)nc1-c1c[nH]c(C(=O)NC(CO)c2cccc(Cl)c2)c1 (stereo not given) | inactive
32 | CN(C)CC/C=C1\c2ccccc2COc2ccccc21 | inactive
33 | COc1cc(N2CCC(N(C)C)CC2)ccc1Nc1ncc(Cl)c(Nc2ccccc2P(C)(C)=O)n1 | 15.3 µM (active)
34 | CC(=O)Nc1cccc(-n2c(=O)n(C3CC3)c(=O)c3c(Nc4ccc(I)cc4F)n(C)c(=O)c(C)c32)c1 | inactive
35 | Cc1nc(Nc2n[nH]c3c2CN(C(=O)NC(CN(C)C)c2ccccc2)C3(C)C)c2sccc2n1 (stereo not given) | 0.544 µM (active)
36 | Cc1[nH]c2ccccc2c1CCNCc1ccc(/C=C/C(=O)NO)cc1 | 0.193 µM (active)
37 | Cc1ccc(C(=O)N(CCCN)C(c2oc3cc(Cl)ccc3c(=O)c2Cc2ccccc2)C(C)C)cc1 (stereo not given) | 0.109 µM (active)
38 | Cc1cc(Nc2nc(N[C@@H](C)c3ccc(F)cc3)c(C#N)cc2F)n[nH]1 | 19.3 µM (active)
39 | Nc1ncn([C@@H]2O[C@H](CO)[C@@H](O)[C@H]2O)c(=O)n1 | inactive
40 | Cn1cnc([N+](=O)[O-])c1Sc1ncnc2nc[nH]c12 | 8.63 µM (active)
